# Data taken from PubChem BioAssay (EPA / NIEHS).
# Results filed as inconclusive are left out. Calls of active or inactive are those of the source. Rule for the calls: active = hit-call score of the fitted dose curve at least 0.9, where 1 is the maximum; inconclusive = response in the unintended direction; inactive = score below 0.9.
# Experiments:
# [1] = target: Mitogen-activated protein kinase 3 (Homo sapiens) (UniProt P27361); assay: NVS_ENZ_hMAPK3: NovaScreen (NVS) Enzymatic Assay for human Mitogen-Activated Protein Kinase 3 (MAPK 3) (AID 2283177)
# Summary of the method: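 Chemicals were first tested in duplicate at 25 uM, with hits re-run as concentration series (max 50 uM). Recombinant enzyme activity, measured 1 h post-dose in a cell-free format, was read by fluorescence/mobility shift relative to DMSO.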
# [2] = target: Collagenase 3 (Homo sapiens) (UniProt P45452); assay: NVS_ENZ_hMMP13: NovaScreen (NVS) Enzymatic Assay for human Matrix Metalloproteinase-13 (MMP13) (AID 2283182)
# Summary of the method: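 Recombinant MMP13 cleaving fluorescent substrate, cell-free, measured 1 h after dosing. Primary duplicate screen at 25 uM; actives tested in concentration-response up to 50 uM; loss of signal relative to DMSO.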
# [3] = target: human Matrix Metalloproteinase-2 (MMP2), MMP2 (gene 4313) (UniProt P08253); assay: NVS_ENZ_hMMP2: NovaScreen (NVS) Enzymatic Assay for human Matrix Metalloproteinase-2 (MMP2) (AID 2283184)
# Summary of the method: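 Compounds first screened in duplicate at a single 25 uM, with actives followed up in concentration series. Recombinant human MMP2 cleaves a fluorogenic substrate; fluorescence taken at 1 h, inhibition fitted relative to DMSO.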
# [4] = target: human Matrix Metalloproteinase-9 (MMP9), MMP9 (gene 4318) (UniProt P14780); assay: NVS_ENZ_hMMP9: NovaScreen (NVS) Enzymatic Assay for human Matrix Metalloproteinase-9 (MMP9) (AID 2283190);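 note: cell-free recombinant MMP9 protease activity read by fluorescent substrate signal; active means inhibition seen as loss of fluorescence signal versus DMSO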
# Summary of the method: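 Cell-free recombinant MMP9 enzyme activity measured by fluorescence intensity 1 h after dosing. Primary screen in duplicate at 25 uM, actives followed in concentration series; loss of signal relative to DMSO.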
# [5] = target: cAMP-dependent protein kinase catalytic subunit alpha (Homo sapiens) (UniProt P17612); assay: NVS_ENZ_hPKA: NovaScreen (NVS) Enzymatic Assay for human Protein Kinase A (PKA) (AID 2283192)
# Summary of the method: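 Cell-free kinase activity read by fluorescence after mobility-shift separation of substrate and product, 1 h post-dosing. Single-concentration duplicate screen (25 uM) preceded singleton concentration series (top 50 uM); loss of signal versus DMSO.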
# [6] = target: human MAP Kinase-Activated Protein Kinase 2 (MAPKAPK2), MAPKAPK2 (gene 9261) (UniProt P49137); assay: NVS_ENZ_hMAPKAPK2: NovaScreen (NVS) Enzymatic Assay for human MAP Kinase-Activated Protein Kinase 2 (MAPKAPK2) (AID 2283178)
# Summary of the method: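 Chemicals screened in duplicate at 25 uM, then to 50 uM top concentration in concentration-response, against recombinant human MAPKAPK2; substrate conversion read 1 hr post-dosing by fluorescence after electrophoretic mobility-shift separation, loss-of-signal relative to DMSO.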
# [7] = target: human Matrix Metalloproteinase-7 (MMP7), MMP7 (gene 4316) (UniProt P09237); assay: NVS_ENZ_hMMP7: NovaScreen (NVS) Enzymatic Assay for human Matrix Metalloproteinase-7 (MMP7) (AID 2283183)
# Summary of the method: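 Compounds first tested at 25 uM in duplicate, then at up to 50 uM in concentration series if active. Protease activity measured by fluorescence intensity 1 h after dosing, with fitting relative to DMSO.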
# [8] = target: human Matrix Metalloproteinase-3 (MMP3), MMP3 (gene 4314) (UniProt P08254); assay: NVS_ENZ_hMMP3: NovaScreen (NVS) Enzymatic Assay for human Matrix Metalloproteinase-3 (MMP3) (AID 2283185)
# Summary of the method: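 Fluorescent substrate turnover by recombinant MMP3 read after 1 h, signal loss scored against DMSO. Compounds first run in duplicate at 25 uM single dose, then actives confirmed by concentration series.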
# [9] = target: human Phosphoinositide 3-kinase alpha (PI3Ka), PIK3CA (gene 5290) (UniProt P42336); assay: NVS_ENZ_hPI3Ka: NovaScreen (NVS) Enzymatic Assay for human Phosphoinositide 3-kinase alpha (PI3Ka) (AID 2283196)
# Summary of the method: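 Recombinant human PI3Kα with fluorescent substrate, 1 h, product separated by electrophoretic mobility shift; 25 uM duplicate screen, hits (e.g., 30% inhibition) retested singly up to 50 uM; loss of signal vs DMSO.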
# [10] = target: human Phosphodiesterase 4A1 (PDE4A1), PDE4A (gene 5141) (UniProt P27815); assay: NVS_ENZ_hPDE4A1: NovaScreen (NVS) Enzymatic Assay for human Phosphodiesterase 4A1 (PDE4A1) (AID 2283191)
# Summary of the method: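 Fluorescent substrate turnover by recombinant PDE4A1 read after 1 h by mobility-shift separation. Primary duplicate screen at 25 uM; hits retested in concentration series with a 50 uM maximum, relative to DMSO.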
# [11] = target: human Phosphodiesterase 10 (PDE10), PDE10A (gene 10846) (UniProt Q9Y233); assay: NVS_ENZ_hPDE10: NovaScreen (NVS) Enzymatic Assay for human Phosphodiesterase 10 (PDE10) (AID 2283195)
# Summary of the method: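 Fluorescence readout after mobility-shift separation of substrate and product, 1 h reaction with recombinant human enzyme. Single-concentration duplicates at 25 uM, then concentration-response up to 50 uM for chemicals reaching threshold; DMSO baseline.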
# [12] = target: human Phosphodiesterase 5 (PDE5), PDE5A (gene 8654) (UniProt O76074); assay: NVS_ENZ_hPDE5: NovaScreen (NVS) Enzymatic Assay for human Phosphodiesterase 5 (PDE5) (AID 2283194)
# Summary of the method: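 Screening began in duplicate at 25 uM, with actives taken into concentration-response. Enzyme activity of recombinant PDE5 toward its substrate was measured at 1 h by fluorescence mobility-shift detection, relative to DMSO controls.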
# [13] = target: human Protein Tyrosine Phosphatase Non-receptor Type 1 (PTPN1), PTPN1 (gene 5770) (UniProt P18031); assay: NVS_ENZ_hPTPN1: NovaScreen (NVS) Enzymatic Assay for human Protein Tyrosine Phosphatase Non-receptor Type 1 (PTPN1) (AID 2283201)
# Summary of the method: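 Chemicals were first tested in duplicate at 25 uM, and those passing threshold went on to singleton concentration series topping at 50 uM. Recombinant enzyme, specific substrate, product separated by mobility shift, fluorescence read at 1.33 h; activity loss relative to DMSO.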
# [14] = target: human Mitogen- and Stress-activated Protein Kinase-1 (Msk1), RPS6KA5 (gene 9252) (UniProt O75582); assay: NVS_ENZ_hMsk1: NovaScreen (NVS) Enzymatic Assay for human Mitogen- and Stress-activated Protein Kinase-1 (Msk1) (AID 2283187)
# Summary of the method: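 Chemicals first run in duplicate at 25 uM, with actives followed up in singleton concentration series to 50 uM maximum. Enzyme activity came from substrate/product mobility-shift separation with fluorescence detection after 1 h incubation of the recombinant protein.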
# [15] = target: Tyrosine-protein phosphatase non-receptor type 13 (Homo sapiens) (UniProt Q12923); assay: NVS_ENZ_hPTPN13: NovaScreen (NVS) Enzymatic Assay for human Protein Tyrosine Phosphatase Non-receptor Type 13 (PTPN13) (AID 2283205)
# Summary of the method: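 Screened first at a single 25 uM in duplicate; compounds passing the threshold (e.g. 30% inhibition) were rerun in concentration series, top 50 uM. Recombinant enzyme, fluorescent substrate, mobility-shift separation, 0.5 h read. Data fitted as inhibition relative to DMSO.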
# [16] = target: Tyrosine-protein phosphatase non-receptor type 14 (Homo sapiens) (UniProt Q15678); assay: NVS_ENZ_hPTPN14: NovaScreen (NVS) Enzymatic Assay for human Protein Tyrosine Phosphatase Non-receptor Type 14 (PTPN14) (AID 2283206)
# Summary of the method: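 Fluorescent substrate turnover by recombinant human PTPN14 was measured 0.5 h after compound addition, with substrate and product separated by mobility shift. Single-point screening at 25 uM, then concentration-response up to 50 uM for chemicals meeting threshold (e.g., 30% inhibition).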
# [17] = target: human Protein Phosphatase, Mg2+/Mn2+ Dependent 1A (PPM1A), PPM1A (gene 5494) (UniProt P35813); assay: NVS_ENZ_hPPM1A: NovaScreen (NVS) Enzymatic Assay for human Protein Phosphatase, Mg2+/Mn2+ Dependent 1A (PPM1A) (AID 2283198)
# Summary of the method: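 Primary screen in duplicate at 25 uM, with actives then titrated to a maximum of 50 uM. Recombinant PPM1A dephosphorylation of fluorescent substrate measured at 1 h, with substrate and product separated by mobility shift; inhibition fitted against DMSO.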
# [18] = target: Tyrosine-protein phosphatase non-receptor type 11 (Homo sapiens) (UniProt Q06124); assay: NVS_ENZ_hPTPN11: NovaScreen (NVS) Enzymatic Assay for human Protein Tyrosine Phosphatase Non-receptor Type 11 (PTPN11) (AID 2283202)
# Summary of the method: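 Compounds first tested in duplicate at 25 uM; those reaching ~30% inhibition rerun in singleton concentration-response, top 50 uM. Phosphatase activity measured after 0.5 h by fluorescence with mobility-shift separation, relative to DMSO.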
# [19] = target: Serine/threonine-protein phosphatase PP1-alpha catalytic subunit (Homo sapiens) (UniProt P62136); assay: NVS_ENZ_hPPP1CA: NovaScreen (NVS) Enzymatic Assay for human Protein Phosphatase 1 Aatalytic subunit Alpha (PPP1CA) (AID 2283200)
# Summary of the method: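 Chemicals were first screened in duplicate at 25 uM, and those passing threshold (e.g. 30% inhibition) were run as concentration series to 50 uM. Cell-free recombinant protein, 1.33 h read, fluorescent substrate/product mobility-shift detection, normalised to DMSO.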
# [20] = target: Tyrosine-protein phosphatase non-receptor type 12 (Homo sapiens) (UniProt Q05209); assay: NVS_ENZ_hPTPN12: NovaScreen (NVS) Enzymatic Assay for human Protein Tyrosine Phosphatase Non-receptor Type 12 (PTPN12) (AID 2283204)
# Summary of the method: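 Single-concentration duplicates (25 uM) preceded singleton concentration-response up to 50 uM for chemicals passing threshold. Cell-free recombinant PTPN12 activity was read 1.33 h after dosing via fluorescence after mobility-shift separation; loss of signal versus DMSO.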
# Mitogen-activated protein kinase 3 (Homo sapiens), sequence (P27361 whole entry, looked up): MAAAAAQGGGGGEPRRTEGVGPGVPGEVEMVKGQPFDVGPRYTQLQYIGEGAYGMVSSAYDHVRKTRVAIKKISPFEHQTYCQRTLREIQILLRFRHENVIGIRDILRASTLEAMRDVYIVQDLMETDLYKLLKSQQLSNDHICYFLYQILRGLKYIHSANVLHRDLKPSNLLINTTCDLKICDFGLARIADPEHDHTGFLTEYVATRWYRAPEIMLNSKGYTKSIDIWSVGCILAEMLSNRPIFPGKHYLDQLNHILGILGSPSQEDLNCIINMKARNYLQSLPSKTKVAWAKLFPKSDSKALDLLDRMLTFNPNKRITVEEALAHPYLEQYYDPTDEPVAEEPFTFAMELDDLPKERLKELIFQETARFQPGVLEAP
# human Matrix Metalloproteinase-2 (MMP2), MMP2 (gene 4313), sequence (P08253 whole entry, looked up): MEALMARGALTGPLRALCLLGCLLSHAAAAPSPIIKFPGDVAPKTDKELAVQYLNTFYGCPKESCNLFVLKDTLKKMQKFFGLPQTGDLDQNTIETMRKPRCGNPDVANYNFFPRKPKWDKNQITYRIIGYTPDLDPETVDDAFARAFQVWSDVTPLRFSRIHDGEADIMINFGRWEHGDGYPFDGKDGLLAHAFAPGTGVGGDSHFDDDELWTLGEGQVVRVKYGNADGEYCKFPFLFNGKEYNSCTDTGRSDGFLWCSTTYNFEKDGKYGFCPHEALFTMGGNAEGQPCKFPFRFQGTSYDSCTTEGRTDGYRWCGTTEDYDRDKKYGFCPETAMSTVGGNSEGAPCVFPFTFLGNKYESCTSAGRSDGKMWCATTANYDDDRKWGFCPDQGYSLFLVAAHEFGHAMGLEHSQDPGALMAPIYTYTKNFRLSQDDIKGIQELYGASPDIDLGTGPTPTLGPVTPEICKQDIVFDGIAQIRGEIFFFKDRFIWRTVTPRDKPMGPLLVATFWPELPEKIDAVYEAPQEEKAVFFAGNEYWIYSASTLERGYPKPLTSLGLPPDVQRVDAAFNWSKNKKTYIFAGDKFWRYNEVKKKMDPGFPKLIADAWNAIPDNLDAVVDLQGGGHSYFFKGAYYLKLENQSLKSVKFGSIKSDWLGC
# Tyrosine-protein phosphatase non-receptor type 11 (Homo sapiens), sequence (Q06124 whole entry, looked up): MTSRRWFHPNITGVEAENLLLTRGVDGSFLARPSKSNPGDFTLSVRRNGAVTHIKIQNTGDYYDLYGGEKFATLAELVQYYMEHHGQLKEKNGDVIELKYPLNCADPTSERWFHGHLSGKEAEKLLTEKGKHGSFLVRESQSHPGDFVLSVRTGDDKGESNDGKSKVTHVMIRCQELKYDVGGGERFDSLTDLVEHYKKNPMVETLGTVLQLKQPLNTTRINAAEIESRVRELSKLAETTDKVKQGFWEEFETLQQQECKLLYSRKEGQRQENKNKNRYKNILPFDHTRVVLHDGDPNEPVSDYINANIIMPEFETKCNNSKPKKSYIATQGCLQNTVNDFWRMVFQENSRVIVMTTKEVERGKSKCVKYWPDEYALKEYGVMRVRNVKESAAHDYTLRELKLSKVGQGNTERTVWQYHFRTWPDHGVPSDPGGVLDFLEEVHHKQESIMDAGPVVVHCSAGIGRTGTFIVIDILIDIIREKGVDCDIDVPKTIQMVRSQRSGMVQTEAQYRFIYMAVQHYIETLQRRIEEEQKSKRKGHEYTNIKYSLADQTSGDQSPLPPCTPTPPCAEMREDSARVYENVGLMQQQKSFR
# human Protein Tyrosine Phosphatase Non-receptor Type 1 (PTPN1), PTPN1 (gene 5770), sequence (P18031 whole entry, looked up): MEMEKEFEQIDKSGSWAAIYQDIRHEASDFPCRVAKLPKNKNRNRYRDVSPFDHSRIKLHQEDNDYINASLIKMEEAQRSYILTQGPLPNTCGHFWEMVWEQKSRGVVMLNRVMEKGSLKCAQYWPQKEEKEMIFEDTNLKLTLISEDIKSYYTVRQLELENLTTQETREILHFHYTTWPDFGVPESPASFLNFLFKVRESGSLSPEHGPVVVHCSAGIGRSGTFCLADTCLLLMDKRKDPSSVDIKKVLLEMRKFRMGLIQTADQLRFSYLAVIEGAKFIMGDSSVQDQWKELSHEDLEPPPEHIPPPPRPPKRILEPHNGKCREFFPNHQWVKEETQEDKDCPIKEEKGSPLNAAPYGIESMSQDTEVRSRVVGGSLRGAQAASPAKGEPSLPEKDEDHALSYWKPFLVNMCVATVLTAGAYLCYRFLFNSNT
# human Mitogen- and Stress-activated Protein Kinase-1 (Msk1), RPS6KA5 (gene 9252), sequence (O75582 whole entry, looked up): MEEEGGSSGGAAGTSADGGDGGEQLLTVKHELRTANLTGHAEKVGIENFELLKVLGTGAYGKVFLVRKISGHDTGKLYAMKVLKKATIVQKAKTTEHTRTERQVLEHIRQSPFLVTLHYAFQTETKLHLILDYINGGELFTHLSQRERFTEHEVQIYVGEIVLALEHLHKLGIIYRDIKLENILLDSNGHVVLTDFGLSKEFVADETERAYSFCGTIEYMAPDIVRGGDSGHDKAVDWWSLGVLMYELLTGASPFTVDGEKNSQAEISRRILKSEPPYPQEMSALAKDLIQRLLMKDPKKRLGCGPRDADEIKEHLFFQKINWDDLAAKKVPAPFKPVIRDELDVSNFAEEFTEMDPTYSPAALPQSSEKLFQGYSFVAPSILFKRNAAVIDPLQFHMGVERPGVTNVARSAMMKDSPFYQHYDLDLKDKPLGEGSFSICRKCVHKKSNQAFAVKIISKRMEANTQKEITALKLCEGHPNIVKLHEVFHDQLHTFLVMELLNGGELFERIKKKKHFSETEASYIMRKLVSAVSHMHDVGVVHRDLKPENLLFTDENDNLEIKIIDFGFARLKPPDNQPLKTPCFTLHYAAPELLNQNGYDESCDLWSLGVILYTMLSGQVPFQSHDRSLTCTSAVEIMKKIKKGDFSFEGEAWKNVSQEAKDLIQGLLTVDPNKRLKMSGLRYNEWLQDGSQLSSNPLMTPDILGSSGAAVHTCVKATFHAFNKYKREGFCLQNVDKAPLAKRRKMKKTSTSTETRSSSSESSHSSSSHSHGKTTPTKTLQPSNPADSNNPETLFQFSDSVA
# human Matrix Metalloproteinase-7 (MMP7), MMP7 (gene 4316), sequence (P09237 whole entry, looked up): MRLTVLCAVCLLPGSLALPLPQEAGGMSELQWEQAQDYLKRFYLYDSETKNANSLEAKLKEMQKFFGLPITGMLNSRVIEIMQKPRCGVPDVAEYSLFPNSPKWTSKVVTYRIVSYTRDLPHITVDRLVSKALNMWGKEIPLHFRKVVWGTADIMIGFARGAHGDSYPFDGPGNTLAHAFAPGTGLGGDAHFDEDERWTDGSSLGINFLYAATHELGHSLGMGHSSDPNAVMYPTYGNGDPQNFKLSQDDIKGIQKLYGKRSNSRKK
# human Matrix Metalloproteinase-9 (MMP9), MMP9 (gene 4318), sequence (P14780 whole entry, looked up): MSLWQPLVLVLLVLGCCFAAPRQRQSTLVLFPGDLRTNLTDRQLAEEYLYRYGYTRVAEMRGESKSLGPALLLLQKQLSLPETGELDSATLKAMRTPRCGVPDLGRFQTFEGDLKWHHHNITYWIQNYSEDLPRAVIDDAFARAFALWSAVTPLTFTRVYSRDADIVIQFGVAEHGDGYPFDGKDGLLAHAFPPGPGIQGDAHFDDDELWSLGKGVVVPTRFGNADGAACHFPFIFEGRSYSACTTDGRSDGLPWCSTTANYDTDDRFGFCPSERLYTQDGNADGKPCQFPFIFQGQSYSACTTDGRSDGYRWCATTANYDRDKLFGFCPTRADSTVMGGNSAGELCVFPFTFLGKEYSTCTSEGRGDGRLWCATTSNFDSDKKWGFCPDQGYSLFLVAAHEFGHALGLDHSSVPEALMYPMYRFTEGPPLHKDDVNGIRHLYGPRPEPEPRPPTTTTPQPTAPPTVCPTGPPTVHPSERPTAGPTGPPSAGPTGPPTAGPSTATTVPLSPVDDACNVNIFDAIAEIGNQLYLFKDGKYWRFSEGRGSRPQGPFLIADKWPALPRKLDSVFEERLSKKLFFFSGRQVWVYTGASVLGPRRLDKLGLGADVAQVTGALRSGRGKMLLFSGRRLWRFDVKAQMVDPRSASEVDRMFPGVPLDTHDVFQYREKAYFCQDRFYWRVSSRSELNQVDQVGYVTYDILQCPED
# human Phosphodiesterase 4A1 (PDE4A1), PDE4A (gene 5141), sequence (P27815 whole entry, looked up): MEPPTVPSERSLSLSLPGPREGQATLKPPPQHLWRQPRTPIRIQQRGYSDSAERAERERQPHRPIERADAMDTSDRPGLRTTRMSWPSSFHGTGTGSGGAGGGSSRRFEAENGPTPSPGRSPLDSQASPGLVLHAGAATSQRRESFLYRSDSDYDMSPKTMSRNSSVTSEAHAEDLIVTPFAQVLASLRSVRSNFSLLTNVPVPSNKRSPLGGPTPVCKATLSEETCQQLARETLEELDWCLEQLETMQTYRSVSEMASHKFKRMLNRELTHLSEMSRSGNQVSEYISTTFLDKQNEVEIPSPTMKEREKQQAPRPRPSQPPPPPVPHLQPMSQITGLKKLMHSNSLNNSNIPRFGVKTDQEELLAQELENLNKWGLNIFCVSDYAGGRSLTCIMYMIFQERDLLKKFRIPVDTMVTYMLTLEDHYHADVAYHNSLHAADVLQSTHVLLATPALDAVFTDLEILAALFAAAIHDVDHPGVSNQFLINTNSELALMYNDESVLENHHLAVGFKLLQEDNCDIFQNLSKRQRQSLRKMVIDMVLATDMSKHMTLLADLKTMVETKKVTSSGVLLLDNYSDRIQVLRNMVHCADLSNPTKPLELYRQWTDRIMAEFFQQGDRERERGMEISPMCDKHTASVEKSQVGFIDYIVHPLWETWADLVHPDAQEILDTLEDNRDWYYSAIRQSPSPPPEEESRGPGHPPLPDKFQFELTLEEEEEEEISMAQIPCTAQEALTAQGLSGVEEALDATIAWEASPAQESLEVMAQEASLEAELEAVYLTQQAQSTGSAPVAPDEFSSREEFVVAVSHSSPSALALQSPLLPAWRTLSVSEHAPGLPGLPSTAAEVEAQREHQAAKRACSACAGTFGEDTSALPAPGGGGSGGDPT
compound,measurement,setting,value
O=C(O)c1cccnc1,outcome,[1],inactive
Cn1cnc2c1c(=O)[nH]c(=O)n2C,outcome,[2],inactive
same,outcome,[3],inactive
same,outcome,[4],inactive
CC(C)(C)c1ccccc1,AC50,[2],19.4 µM (active)
same,outcome,[5],inactive
O=C1c2c(O)cccc2Cc2cccc(O)c21,outcome,[6],inactive
same,AC50,[2],0.671 µM (active)
same,AC50,[7],20.3 µM (active)
same,AC50,[3],10.2 µM (active)
same,AC50,[8],8.87 µM (active)
same,outcome,[9],inactive
Nc1nc(=S)c2[nH]cnc2[nH]1,AC50,[2],27.1 µM (active)
same,outcome,[7],inactive
same,AC50,[3],18.8 µM (active)
same,AC50,[4],39.2 µM (active)
C#CC(O)C(CC)CCCC (stereo not given),outcome,[7],inactive
C=CCCCCCCCCCCCC,outcome,[1],inactive
CN(C)CCCN(C)CCCN(C)C,outcome,[7],inactive
same,outcome,[10],inactive
same,outcome,[11],inactive
O=C(O)CC(O)(CC(=O)O)C(=O)O,outcome,[1],inactive
O=C(N[C@@H](c1ccccc1)[C@@H]1CCCCN1)c1cccc(C(F)(F)F)c1Cl,outcome,[5],inactive
O=C1NC(=O)C(c2ccccc2)(c2ccccc2)N1,outcome,[10],inactive
Oc1ccccc1O,outcome,[12],inactive
CC(C)(O)c1ccc(CNC(=O)c2cccnc2Oc2ccc(F)cc2)cc1,outcome,[12],inactive
same,outcome,[11],inactive
CCCCC(CC)COP(=O)(OCC(CC)CCCC)OCC(CC)CCCC (stereo not given),outcome,[13],inactive
OCC(O)CO,outcome,[4],inactive
COc1ccc(OC(F)(F)F)cc1CN[C@H]1CCCN[C@H]1c1ccccc1,outcome,[14],inactive
same,outcome,[10],inactive
same,outcome,[5],inactive
same,outcome,[12],inactive
same,outcome,[11],inactive
same,outcome,[9],inactive
same,outcome,[15],inactive
same,outcome,[16],inactive
CCCCCCCCCCCCCCCCO,outcome,[17],inactive
O=C(Oc1ccccc1)c1cccc(C(=O)Oc2ccccc2)c1,outcome,[5],inactive
NCCOCCOCCN,outcome,[13],inactive
S=c1[nH]c2ccccc2s1,outcome,[14],inactive
same,outcome,[5],inactive
CC(=O)OC1CC(C)OC(C)O1 (stereo not given),outcome,[17],inactive
Cc1ccc(C(C)(C)C)c(O)c1,outcome,[17],inactive
CCCCOC(=O)CCCCC(=O)OCCCC,outcome,[11],inactive
same,outcome,[15],inactive
CC(C)NCC(O)c1ccc(O)c(O)c1 (stereo not given),outcome,[10],inactive
same,outcome,[18],inactive
same,outcome,[16],inactive
CC1(C)C(=O)NC(=O)N1CO,outcome,[12],inactive
COc1ccc(C(=O)Nc2nc3ccccc3c(NCc3ccccc3)c2C#N)cc1,AC50,[10],17.7 µM (active)
CCN(CC)CCOc1ccc(C(=C(Cl)c2ccccc2)c2ccccc2)cc1,outcome,[18],inactive
CC(N)=O,outcome,[12],inactive
CN(C)C(=O)NC1(c2ccccc2)CCN(CC[C@@]2(c3ccc(F)c(F)c3)CN(C(=O)c3ccccc3)CCO2)CC1,outcome,[14],inactive
same,AC50,[12],40 µM (active)
same,outcome,[9],inactive
same,outcome,[19],inactive
same,outcome,[18],inactive
C/C=C/C=C/C(=O)O,AC50,[4],1.24 µM (active)
same,outcome,[10],inactive
same,outcome,[11],inactive
O=C(NS(=O)(=O)/C=C/c1cccs1)c1ccc(F)cc1Br,outcome,[13],inactive
same,outcome,[20],inactive
Nc1nc(Cl)nc2c1ncn2[C@H]1C[C@H](O)[C@@H](CO)O1,AC50,[10],9.18 µM (active)
CC(=O)CC(c1ccccc1)c1c(O)c2ccccc2oc1=O (stereo not given),outcome,[5],inactive
